# According to PubChem BioAssay:
# How the values were obtained:
# [1] = test system: Human papillomavirus type 1a protein E7 (residues 44-93); assay: small molecules binding HPV E7 44-93 – biochemical, small-molecule microarray, residues 44-93, 635 nm fluorescence, primary screen (AID 1108); conditions: fluorescence 635 nm, higher = more signal;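 also: E7 fragment applied at 1 µg/mL in TBST for 1 h at 4 C; score combines spot fluorescence with its signal to noise ratio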
# [2] = hepatitis C replication reporter changes, two-sided – Huh7 cells, luciferase reporter, HCV replication inhibitor project, primary screen (AID 1109); conditions: Huh7 HCV replicon luciferase reporter, 48 h; higher = more signal;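 also: huh7 hepatoma cells harbouring a luciferase neomycin HCV replicon reporter; luciferase luminescence as measure of HCV replicon replication; test concentration not given here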
# [3] = target: Left-right determination factor 2 (Homo sapiens) (UniProt O00292); assay: small molecules binding LEFTY2 protein – biochemical, small-molecule microarray, 635 nm fluorescence scan, primary screen (AID 1110); conditions: higher = more signal
# [4] = target: Calmodulin-1 (Homo sapiens) (UniProt P0DP23); assay: small molecules binding calmodulin-1 with EGTA – biochemical, small-molecule microarray, Cy5-labelled CALM1, profiling panel (AID 1111); conditions: Cy5-CALM1 binding fluorescence, higher = more signal;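 also: labelled calmodulin applied in Tris saline Tween buffer holding calcium plus EGTA and DTT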
# [5] = target: Calmodulin-1 (Homo sapiens) (UniProt P0DP23); assay: small molecules binding Ca-loaded calmodulin-1 – biochemical, small-molecule microarray, Cy5-labelled CALM1, plus calcium, artefact control for SMM control-protein annotation, profiling panel (AID 1112); conditions: Cy5-CALM1 binding fluorescence, higher = more signal;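 also: score merges spot fluorescence with signal to noise from triplicate slides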
# [6] = probe aWnt5a binding to arrayed compounds – biochemical, biotinylated probe, 635/667 nm fluorescence, primary screen (AID 1113); conditions: small-molecule microarray, higher = more signal;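 also: score merges 667 nm fluorescence intensity with signal-to-noise per printed feature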
# [7] = probe aShh binding to arrayed compounds – biochemical, biotinylated probe, 635/667 nm fluorescence, primary screen (AID 1114); conditions: small-molecule microarray, higher = more signal;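 also: probe is biotin-labelled aShh protein from a stem cell growth factor screen; measures binding of labelled protein to compounds printed on the slide; score merges feature fluorescence at 667 nm with signal-to-noise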
# [8] = probe aNog binding to arrayed compounds – biochemical, biotinylated probe, 635/667 nm fluorescence, primary screen (AID 1115); conditions: small-molecule microarray, higher = more signal;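 also: probe is biotinylated aNog protein used at 0.15 µg/mL for 1 h at 4 C; z-score combines 667 nm fluorescence of each spot with its signal to noise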
# [9] = target: Torsin-1A-interacting protein 1 (Homo sapiens) (UniProt Q5JTV8); assay: compound microarray binding of lysate hLAP1 – cell lysate, small-molecule microarray, COS7 lysate, 635/667 nm fluorescence, primary screen (AID 1116); conditions: 635 nm fluorescence, higher = more signal
# [10] = target: Alpha-bungarotoxin (Bungarus multicinctus) (UniProt P60615); assay: compounds binding labelled alpha-BTX control protein – biochemical, small-molecule microarray, Alexa647 label, 635/667 nm fluorescence, artefact control for SMM control protein annotation, profiling panel (AID 1117); conditions: alpha-BTX-A647 binding fluorescence, higher = more signal
# Alpha-bungarotoxin (Bungarus multicinctus), sequence (P60615 whole entry, looked up): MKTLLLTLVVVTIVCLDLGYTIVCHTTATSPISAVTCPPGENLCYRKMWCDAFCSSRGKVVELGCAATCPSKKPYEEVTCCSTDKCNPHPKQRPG
# Torsin-1A-interacting protein 1 (Homo sapiens), sequence (Q5JTV8 whole entry, looked up): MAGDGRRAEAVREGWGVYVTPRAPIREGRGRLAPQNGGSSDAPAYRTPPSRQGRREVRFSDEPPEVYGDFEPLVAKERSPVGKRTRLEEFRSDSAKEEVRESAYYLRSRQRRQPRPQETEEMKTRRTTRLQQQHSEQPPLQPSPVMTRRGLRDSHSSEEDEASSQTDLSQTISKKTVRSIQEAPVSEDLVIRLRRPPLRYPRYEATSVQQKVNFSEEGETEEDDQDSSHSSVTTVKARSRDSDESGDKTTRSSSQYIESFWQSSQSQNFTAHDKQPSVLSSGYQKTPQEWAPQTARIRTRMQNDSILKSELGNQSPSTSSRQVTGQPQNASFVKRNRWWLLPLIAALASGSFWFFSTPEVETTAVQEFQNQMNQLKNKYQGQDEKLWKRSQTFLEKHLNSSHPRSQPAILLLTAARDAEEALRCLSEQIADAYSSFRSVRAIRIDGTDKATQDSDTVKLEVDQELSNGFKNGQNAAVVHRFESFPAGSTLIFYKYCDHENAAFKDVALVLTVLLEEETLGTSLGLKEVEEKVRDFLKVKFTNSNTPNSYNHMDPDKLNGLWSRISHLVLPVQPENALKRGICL
# Left-right determination factor 2 (Homo sapiens), sequence (O00292 whole entry, looked up): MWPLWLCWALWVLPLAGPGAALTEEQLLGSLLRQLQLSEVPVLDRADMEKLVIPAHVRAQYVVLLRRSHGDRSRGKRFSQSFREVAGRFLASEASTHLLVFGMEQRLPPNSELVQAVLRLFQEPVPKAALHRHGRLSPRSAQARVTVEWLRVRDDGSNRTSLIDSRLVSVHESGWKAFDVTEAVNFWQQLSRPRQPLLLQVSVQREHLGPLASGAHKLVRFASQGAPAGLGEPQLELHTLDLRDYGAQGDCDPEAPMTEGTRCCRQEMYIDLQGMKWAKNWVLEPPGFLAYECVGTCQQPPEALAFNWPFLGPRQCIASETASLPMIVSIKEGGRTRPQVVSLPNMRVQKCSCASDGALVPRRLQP
SMILES,composite z-score [1],z-score [2],composite z-score [3],composite z-score [4],composite z-score [5],composite z-score [6],composite z-score [7],composite z-score [8],composite z-score [9],composite z-score [10]
O=C1[C@H]2[C@H]3[C@H](O)[C@H](O)CC(=NO[C@@H]4O[C@H](CO)[C@@H](O)[C@H](O)[C@H]4O)[C@@H]3CC[C@H]2C(=O)N1Cc1ccc2c(c1)OCO2,1.13,0.363,0.387,0.0102,-0.566,-0.0519,-0.403,-0.244,0.715,0.378
COC(=O)[C@@]1(Cc2ccc(F)cc2)[C@H]2c3cc(C(=O)N(C)C)n(Cc4ccc(OC)c(OC)c4)c3C[C@H]2CN1C(=O)c1ccccc1,0.0897,-1.44,-0.137,0.482,0.0167,0.0833,0.299,0.338,0.0894,0.0611
CC(C)(C)N1CC=CC23O[C@@H]4C=CCCOC(=O)C4[C@H]2C(=O)N(CCCCCO)[C@@H]3C1=O (stereo not given in full),0.433,0.651,-0.316,-0.582,-0.839,-0.0327,0.0796,-0.206,2.15,-0.949
COC(=O)C1=C(C)[C@@H](O)[C@@H](C)[C@H](c2c(OC)c(OC)c(C)c(OC)c2OC)O1,-0.685,-0.566,0.494,-0.628,-0.787,-0.171,-0.0011,-0.135,0.272,0.138
CCOC(=O)[C@H](CC(C)C)NC(=O)CCC1CC(OC(=O)NCc2cccc3ccccc23)CC2(CCCC(COC(=O)NCCN3CCOCC3)O2)O1 (stereo not given in full),1.26,-0.814,0.444,0.144,-0.854,-0.176,-0.0605,-0.261,0.217,0.548
COC(=O)CC=C[C@H](C)[C@@H](OCc1ccccc1Br)C(C)C,-0.261,0.0087,0.551,-0.354,-0.679,-0.0417,-0.138,-0.333,-0.173,1.54
CO[C@H]1O[C@H](CO)[C@@H](OC(=O)Nc2ccc3c(c2)OCO3)[C@H](OC(=O)Nc2ccccc2-c2ccccc2)[C@@H]1OC(=O)Nc1ccccc1-c1ccccc1,1.36,-2.26,0.232,1.6,0.116,0.0601,0.184,0.902,1.28,0.614
CO[C@@H]1COC(=O)CC=C[C@@H](C)[C@H](OC)COC(=O)[C@H](COCc2ccccc2)NC(=O)CC=C[C@H]1C,-2.18,-1.36,0.62,-1.07,-2.36,-0.232,-0.302,-0.625,0.0597,-0.486
COCCOC(=O)N1C(=O)[C@@]2(c3cc(C#CCNC(N)=O)ccc31)[C@H](c1ccc(O)cc1)N1[C@H](c3ccccc3)[C@H](c3ccccc3)OC(=O)[C@H]1[C@@H]2C(=O)N1CCCCCCC1,1.13,-0.768,0.817,-0.0989,-0.218,-0.0718,0.108,-0.559,0.774,0.413
CC(C)(C)OC(=O)CC[C@]1(C(=O)NCc2ccccc2)N=C(c2ccc(OCCCO)cc2)O[C@H]1c1ccccc1,1.02,-2.44,-0.598,1.91,0.683,0.257,0.147,-0.198,1.6,1.53
CO[C@@H]1COC(=O)CC=C[C@@H](C)COC(=O)[C@H](COCc2ccccc2)NC(=O)CC=C[C@H]1C,-0.956,-0.151,1.02,-0.838,-1.28,-0.0721,0.0278,-0.298,0.325,-0.397
COC(=O)[C@H](C)NC(=O)CCC1CC(OC(=O)NCCc2ccc(F)cc2)CC2(CCCC(COC(=O)NCC(c3ccccc3)c3ccccc3)O2)O1 (stereo not given in full),1.39,-0.375,0.386,0.084,-0.443,-0.124,0.0062,-0.152,0.516,0.853
CCCNC(=O)[C@@H]1c2ccccc2C(=O)N(Cc2ccccc2Cl)[C@H]1c1ccc(CO)cc1,1.22,-0.656,0.531,0.936,0.375,-0.0203,-0.0769,0.546,0.598,0.726
